Reference: PubChem BioAssay (NCI)
“And” between values parts separate entries of the source, which are not always exact repeats. Equal entries are not always repeated. This is part of a sample that, as a whole, favours compounds with a hit. Of some 83,000 tested, about 20% had one in any assay.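 Treatment: one concentration, 48 hours, 96-well format. Scoring: percent growth, with anything below 10 considered active.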 The source made the active and inactive calls.

test system: HL-60(TB) leukemia; assay: NCI-60 one-dose screen, 48 h (100 = growth as untreated, 0 = no growth, -100 = all killed); conditions: 10 µM unless noted

Structure (SMILES)	growth
COc1cc2oc(-c3cccc(NC(=O)[C@H](CC(N)=O)NC(=O)OC(C)(C)C)c3)cc(=O)c2c(OC)c1OC	67.2% (inactive)
CN1CCCN(Cc2ccc(C(=O)Nc3cccc(Nc4ccc5c(O)cccc5n4)c3)cc2C(F)(F)F)CC1	-7.86% (active)
O=C(Nc1nc2ccc([N+](=O)[O-])cc2s1)Nc1ccc(Cl)cc1Cl	50.1% (inactive)
C#CCOc1ccc(/C=N/Nc2nc(-c3cc4cc(OC)ccc4oc3=O)cs2)cc1OC	76.1% (inactive)
COc1cc(/C=C2\C(=N)N=C(SCc3nc4ccccc4[nH]3)NC2=O)ccc1O	83.7% (inactive)
CC(=O)Nc1ccc(-n2cnc3cc(-c4ccc(NS(C)(=O)=O)cc4)ccc32)cc1	59.9% (inactive)
CCN1CCN(Cc2ccc(NC(=O)c3cccc(-n4cc(-c5ccc(NC(C)=O)nc5)nn4)c3)cc2C(F)(F)F)CC1	65.4% (inactive)
CN1CCN(c2ccc(C(=O)/C=C/c3cc(C(F)(F)F)ccc3Cl)cc2)CC1	-29.3% (active)
Cc1nn(-c2ccccc2)c2nc(C)n(C(=O)N/N=C/c3cccc([N+](=O)[O-])c3)c(=O)c12	74% (inactive)
O=C(NNC(=O)c1ccc(OCc2nc3ccc(Cl)cc3[nH]2)cc1)Nc1ccc(Cl)c(Cl)c1	103% (inactive)
COc1cc(CNC(=O)C[C@H](C)CCC=C(C)C)ccc1OCc1cn(-c2ccc(Cl)c(Cl)c2)nn1	84% (inactive)
C=C1CCC2C3(C)COC(c4cccc(F)c4)OC3CCC2(C)C1C/C=C1/C(=O)OCC1O (stereo not given)	4.43% (active)
O=C(c1ccc(Cl)cc1)C1[C@H](c2ccccc2Cl)[C@@H](c2ccccc2)NC12C(=O)Nc1ccc(Br)cc12 (stereo not given in full)	-43.7% (active)
N#CC1=C(c2cccs2)Nc2c(c(-c3ccccc3)nn2-c2ccccc2)C12C(=O)Nc1ccccc12 (stereo not given)	0.7% (active)
COc1cc2c(c(OC)c1OC)C(=O)CC(c1cccc(NC(=O)c3cccc(NC(=O)[C@H](C)NC(=O)OC(C)(C)C)c3)c1)O2 (stereo not given in full)	71.2% (inactive)
N#C/C(=C\c1ccc(N(c2ccccc2)c2ccccc2)cc1)C(N)=O	68.7% (inactive)
CCCCCCn1c(O)c(N=Nc2nc(-c3cc4ccccc4oc3=O)cs2)c2ccccc21	87.8% (inactive)
CN(C)c1nc(NCCNS(=O)(=O)c2ccc(C(=O)/C=C/c3ccc(F)cc3)cc2)nc(Nc2ccc(F)cc2)n1	-38.7% (active)
O=C1/C(=C/C2=Cc3ccccc3OC2)SC(=S)N1c1ccccc1F	87.9% (inactive)
COc1ccc(C2CC(c3ccc(S(=O)(=O)NCCNc4nc(Nc5ccc(F)cc5)nc(N(C)C)n4)cc3)=Nc3c(N)nc(N)nc3N2)cc1 (stereo not given)	52.5% (inactive)

Structure (SMILES)	growth
Cc1ccc(C(=O)CSc2nnc(-c3c[nH]c4ccccc34)n2-c2ccccc2)cc1	43.3% (inactive)
CN1CCc2c(sc3ncnc(N/N=C/c4cccc(Cl)c4Cl)c23)C1	-50.9% (active)
Cc1cc(N=C2NC(=O)S/C2=C\c2ccc(F)cc2)n[nH]1	1.74% (active)
COC(=O)CNC(=O)COc1c(OC)c(OC)cc2oc(-c3cccc(C(=O)Nc4ccc(Cl)cc4)c3)cc(=O)c12	101% (inactive)
O=c1oc2ccccc2cc1-c1csc(N=Nc2c(O)[nH]c3ccc(Br)cc23)n1	99% (inactive)
CN1C(=O)/C(=C\C(=O)c2cc3ccccc3oc2=O)c2ccccc21	79.3% (inactive)
CC(=O)Nc1cccc(-n2c(COc3ccc(I)cc3)nc3ccccc32)c1	116% (inactive) and 92.8% (inactive)
COC(=O)C(Cc1ccc(O)c(O)c1)NC(=O)C(CSC/C=C(\C)CCCC(C)CCCC(C)CCCC(C)C)NC(C)=O (stereo not given)	-22.9% (active)
Cn1cc(-c2cc(N)n3nc(-c4cn(C)c5ccccc45)cc3n2)c2cc(Cl)ccc21	-26% (active)
COc1ccc(N2N=C(c3ccc4c(c3)OCCO4)CC2c2cccc(NC(=O)CCCNS(=O)(=O)c3ccc(F)cc3)c2)cc1 (stereo not given)	80.5% (inactive)
COc1cc2c(c(OC)c1OC)C(=O)CC(c1cccc(NC(=O)c3cccc(N)c3)c1)O2 (stereo not given)	86.4% (inactive)
Cc1ccc(-c2cc(C(=O)N=Nc3c(O)[nH]c4ccc(F)cc34)c3ccccc3n2)cc1	88.4% (inactive)
NS(=O)(=O)c1ccc(N=Nc2c(O)n(CC(=O)Nc3ccccc3Cl)c3ccccc23)cc1	45.8% (inactive)
COc1c2c(c(Br)c3c1C(CCc1ccccc1)N(C)CC3)OCO2 (stereo not given)	14.1% (inactive)
Clc1cccc(-c2ccc(OCCCN3CCN(c4ccncc4)CC3)cc2)c1	-53.9% (active)
COc1ccc(-c2nc3ccc(-c4nnc(SCc5ccccc5)o4)cc3[nH]2)cc1OC	78.4% (inactive)
CC(=O)c1cc(C(=O)N2c3ccccc3Sc3ccccc32)n2ccc(C)cc12	33.3% (inactive)
CCCCSc1nc(Nc2ccc(/C(C)=N/NC(N)=S)cc2)c(C#N)c(-c2ccccc2)n1	79.3% (inactive)
CN1CCN(Cc2ccc(NC(=O)c3cncc(C#Cc4cnc5ccc(N[C@@H]6CCOC6)nn45)c3)cc2C(F)(F)F)CC1	-57.9% (active)
Cc1ccc(Cc2cnc(NC(=O)c3ccc(/C=C4\SC(=S)N(C)C4=O)cc3)s2)cc1	18% (inactive)
